# Rows were chosen to be rich in hits. Some 3.1% of all compounds tested hit in one or more screens of this group.
# MITF TRPM1 HTS = activators of MITF-driven TRPM1 promoter activity in SK-MEL-5 cells; actives 0.75% (n = 300,000); activation, % at 12.5 µM; SK-MEL-5 TRPM1-promoter luciferase, 24 h; % of positive control, neutral wells = 0; AID 588334;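 active = mean activation of at least 80% with every replicate also reaching 80%; inconclusive = mean reaches 80% but some replicate falls short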;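 note: 0% = neutral control wells and 100% = parthenolide positive control wells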
# Wnt act = activators of Wnt/beta-catenin signaling; Wnt/beta-catenin reporter cell assay, activator, plate reader; activation, % at 9.35 µM; actives 1.2% (n = 300,000); in the data active = activation above about 30%, passing the limit was not always enough; inconclusive = no clear call, values can overlap the other calls;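 note: 0% = neutral control wells and 100% = positive control wells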
# esBAF inh = SWI/SNF esBAF complex inhibition; actives 2% (n = 350,000); AID 602393; reporter increase, % at 12.5 µM; mouse ES cells, Bmi1-luciferase knock-in reporter, 24 h; 100% = twice the neutral-well signal; in the data active = activation above about 40%; inconclusive = no clear call, values can overlap the other calls;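 note: 0% = median of the plate's neutral control wells and 100% = double that signal; a rise in the Bmi1 reporter signal indicates esBAF inhibition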
# C2C12 statin = protects C2C12 myotubes from simvastatin toxicity; AID 602340; rescue of ATP level, % at 7.49 µM; actives 0.78% (n = 330,000); ATP luminescence, 48 h; scaled: DMSO 0, geranylgeraniol control 100;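 active = mean ATP rescue above about 67%, or every replicate alone reaching that limit, limit read from the data, passing the limit was not always enough; inconclusive = no clear call, values can overlap the other calls; inactive = mean under the limit and some replicate under it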;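 note: myotubes were challenged with 10 µM simvastatin during compound exposure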
# Rtt109 Vps75 = blocks Candida albicans Rtt109/Vps75 acetyltransferase activity. actives 0.16% (n = 330,000). purified Rtt109/Vps75, ThioGlo CoA-SH fluorescence, 4 h. Q5AAJ8. inhibition, % at 34.9 µM. AID 540336;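 active = inhibition of at least 50% in every replicate; inconclusive = best replicate reaches 50% inhibition but some replicates fall short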
# Target sequence (Q5AAJ8 whole entry, looked up): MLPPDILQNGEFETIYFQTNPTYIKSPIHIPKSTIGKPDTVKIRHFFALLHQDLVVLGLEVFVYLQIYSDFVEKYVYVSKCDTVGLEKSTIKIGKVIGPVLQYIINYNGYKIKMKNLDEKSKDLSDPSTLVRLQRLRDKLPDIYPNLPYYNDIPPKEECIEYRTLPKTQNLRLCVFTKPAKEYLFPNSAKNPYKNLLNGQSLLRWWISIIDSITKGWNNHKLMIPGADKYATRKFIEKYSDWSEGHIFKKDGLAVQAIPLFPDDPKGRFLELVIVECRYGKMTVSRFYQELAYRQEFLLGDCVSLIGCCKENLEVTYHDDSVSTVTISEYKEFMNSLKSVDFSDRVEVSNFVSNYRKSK
# An asterisk follows results filed as active; ? = inconclusive; . = not tested or not shown; + = active, no number.
SMILES,MITF TRPM1 HTS,Wnt act,esBAF inh,C2C12 statin,Rtt109 Vps75
O=C(CSCc1ccc(Cl)cc1)N/N=C/c1ccccc1,2,-7,0,114*,5
O=C(CCN1CCCCC1)NCC[C@@H]1CC[C@@H](NC(=O)c2ccc(F)cc2)[C@@H](CO)O1,.,.,0,-1,.
COc1ccccc1N1CCN(/N=C\c2ccc(C)o2)CC1,54,42*,.,.,13
O=C(Nc1ccc(-c2cn3c(n2)SCC3)cc1)c1ccc2ccccc2n1,-13,-2,.,.,-4
O=C(C[C@@H]1CC[C@H](NC(=O)C2CCC2)[C@@H](CO)O1)NCCCN1CCOCC1,.,.,-5,-3,.
COc1ccc2c(C(=O)c3ccc(C)cc3)n(Cc3ccc(C(N)=O)cc3)[n+]([O-])c2c1,46,?,101*,16,-1
O=C(NCc1ccco1)c1cc(-c2ccccc2)on1,51,.,105*,-21,.
O=S(=O)(c1ccccc1)N1C[C@H]2[C@@H](c3ccccc31)[C@H](CO)N2Cc1ccccc1,.,.,-5,29,.
COc1ccccc1NC(=O)c1cc2ccccc2o/c1=N\O,8,.,39,-3,4
O=C(Nc1ccc(NC(=O)C2CC2)nc1)c1cnccn1,6,49*,12,0,-2
N=c1cc(C2(O)CCCCC2)n2c(nc3ccccc32)s1,.,45*,.,.,-7
Cc1noc(C)c1S(=O)(=O)Nc1ccc2c(c1)C(=O)N([C@@H](C)CO)C[C@H](C)[C@H](CN(C)S(=O)(=O)c1ccccc1)OCCCC[C@@H](C)O2,.,.,-1,.,.
C[C@@H]1CCCCO[C@H](CN(C)C(=O)c2ccncc2)[C@@H](C)CN([C@H](C)CO)C(=O)c2cc(NC(=O)C3CCCCC3)ccc2O1,.,.,-2,-11,.
COc1cc2c(cc1NC(=O)C(F)(F)F)-c1ccc(NC(=O)C(F)(F)F)cc1C2,31,6,.,.,-3
O=C(Cc1nc(=O)c2ccccc2s1)Nc1ccccc1,.,.,62*,-21,3
CN1CCc2c(sc(/N=C/c3c[nH]c4ccccc34)c2C(N)=O)C1,.,0,.,.,.
Cc1cc(C)c2[nH]c(O)c(N=Nc3ccc(C(=O)O)cc3)c2c1,-2,1,47*,-24,9
CCCCOC(=O)c1ccccc1N1C(=O)C2C3CCC(C3)C2C1=O (configuration not stated),-8,-4,3,83*,-4
O=C(CN1CCN(C(=O)c2ccc(-c3nc4ccccc4s3)o2)CC1)Nc1ccc(F)cc1,-10,26,59*,5,5
O=C(C[C@H]1C=C[C@@H](NC(=O)Cc2cccnc2)[C@@H](CO)O1)Nc1ccccc1,.,.,6,-2,.
CN(C)CCCNC(=O)[C@@H]1[C@@H](CO)[C@@H]2Cn3c(ccc(-c4ccncc4)c3=O)[C@H]1N2C(=O)C1CC1,.,.,-2,4,.
CC(C)NC(=O)N(C)C[C@H]1Oc2ccc(NC(=O)Nc3ccccc3)cc2C(=O)N([C@H](C)CO)C[C@@H]1C,-2,36*,-6,6,2
O=C(Cc1ccccc1)Nc1nc(=O)c2ccccc2s1,14,.,.,.,4
Oc1ccccc1/C=N/Nc1nccnc1Cl,.,5,-29,-14,8
Cc1cccc2sc(N(CCCN(C)C)C(=O)CN3C(=O)c4ccccc4C3=O)nc12,-1,-5,.,.,-2
SMILES,MITF TRPM1 HTS,Wnt act,esBAF inh,C2C12 statin,Rtt109 Vps75
CC(=O)c1ccc(Nc2ccc(-c3ccccc3F)nn2)cc1,73,31*,?,12,15
CCOc1cccc(C(=O)Nc2ccc3c(c2)OCCO3)c1,.,42*,-45,-21,28
Cc1ccnc2c(N3C(=O)C4C5C=CC(C5)C4C3=O)cccc12 (configuration not stated),4,.,3,121*,-3
COc1ccc(CN(C)C[C@H]2OCCCC[C@@H](C)Oc3ccc(NC(=O)c4ccccc4)cc3C(=O)N([C@H](C)CO)C[C@H]2C)cc1,.,.,-5,.,.
C[C@@H]1CCCCO[C@@H](CN(C)CC2CCCCC2)[C@@H](C)CN([C@@H](C)CO)C(=O)c2cc(NS(=O)(=O)c3ccc(F)cc3)ccc2O1,.,.,8,-86,.
COc1ccc(-c2oc3ccccc3c2C(=O)OCc2ccc(O)cc2)cc1,2,-2,45*,18,-4
O=C(CNc1ccc(Br)cc1)c1ccc(O)cc1,14,10,.,.,-2
CCNc1nc(NCC)nc(Nn2cnnc2)n1,-10,-1,-7,99*,-5
O=S(=O)(NCc1csc(-c2cccs2)n1)c1cccc(C(F)(F)F)c1,-3,-1,-5,131*,9
Cc1ccc(S(=O)(=O)N(C)C[C@H]2Oc3c(NC(=O)Nc4ccccc4)cccc3C(=O)N([C@H](C)CO)C[C@H]2C)cc1,.,.,5,117*,.
Cc1cccc(/C(N)=N/OC(=O)COc2ccccc2Cl)c1,32,.,.,.,9
Nc1ccc(Br)cc1-c1nc2ccccc2[nH]c1=O,12,6,.,.,-1
Cc1c(C(=O)NNC(=O)c2ccccc2O)oc2ccccc12,.,1,59*,8,.
C[C@H](NC(=O)C[C@H]1C[C@@H]2c3cc(NC(=O)NC4CCCCC4)ccc3O[C@@H]2[C@H](CO)O1)c1ccccc1,.,.,0,2,.
COc1ccc2nc(Nc3nc(CSc4ccc(C)cc4)cc(=O)[nH]3)nc(C)c2c1,17,-2,29*,.,0
COc1cc(NC(=O)COc2ccccc2[N+](=O)[O-])ccc1NC(=O)c1cccs1,-74,14,50*,-7,13
Cc1cccc(C(=O)NNS(=O)(=O)c2ccc(F)cc2)c1,.,0,42*,-1,0
CN(C)P(=O)(Nc1cccc2ccccc12)Nc1cccc2ccccc12,.,-11,3,-3,-5
COc1ccc(C(CC(=O)c2ccc(O)cc2)S(=O)(=O)c2ccc(C)cc2)cc1 (configuration not stated),86*,20,33,-13,-13
Nc1[nH]n(-c2ccccc2)c(=O)c1N=Nc1ccc2c(c1)OCO2,77,58*,33,20,6
COc1cccc(S(=O)(=O)Nc2ccc3c(c2)OC[C@H](C)NC[C@H](C)[C@H](OC)CN(C)C3=O)c1,.,.,-2,-18,.
COc1ccc(/C=C2\SC(=O)N(CCNC(=O)C3CC4C=CC3C4)C2=O)cc1 (configuration not stated),136*,-1,.,.,9
O=C(Nc1ccccc1)OCC1COC(c2ccccc2)(c2ccccc2)O1 (configuration not stated),4,49*,.,5,3
CCCNC(=O)[C@H]1[C@H](CO)[C@H]2Cn3c(ccc(-c4ccccc4)c3=O)[C@@H]1N2C(=O)C1CC1,.,.,-2,-2,.
C[C@@H]1CN([C@@H](C)CO)C(=O)Cc2cc(NC(=O)Cc3ccccc3)ccc2O[C@H]1CN(C)C(=O)Nc1ccc(F)cc1,.,.,-3,4,.
CCc1cc2c(=O)c(-c3cnn(-c4ccccc4)c3)c(C)oc2c(CN2CCCCC2)c1O,.,-3,-5,.,.
O=C(C[C@H]1C=C[C@@H](NC(=O)CN2CCOCC2)[C@@H](CO)O1)NC1CCC1,.,.,0,1,.
CS(=O)(=O)N1CCN(C(=O)c2ccccc2F)CC1,11,-7,-3,95*,2
CCCN1CCN(C(=O)c2cc(COc3ccc(F)c(F)c3)on2)CC1,12,8,?,1,-4

# Compound activity (PubChem BioAssay)
